# GPR151 activ – activates the human receptor GPR151; Q8TDV0; PathHunter beta-arrestin GPR151 cells, luminescence; activation, % at 11.2 µM; 650,000 compounds, 1% hits; AID 1508602; in the data active = activation above about 4.9%;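 note: 0% = median of compound wells and 100% = cells with positive control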
# Target sequence (Q8TDV0 whole entry, looked up): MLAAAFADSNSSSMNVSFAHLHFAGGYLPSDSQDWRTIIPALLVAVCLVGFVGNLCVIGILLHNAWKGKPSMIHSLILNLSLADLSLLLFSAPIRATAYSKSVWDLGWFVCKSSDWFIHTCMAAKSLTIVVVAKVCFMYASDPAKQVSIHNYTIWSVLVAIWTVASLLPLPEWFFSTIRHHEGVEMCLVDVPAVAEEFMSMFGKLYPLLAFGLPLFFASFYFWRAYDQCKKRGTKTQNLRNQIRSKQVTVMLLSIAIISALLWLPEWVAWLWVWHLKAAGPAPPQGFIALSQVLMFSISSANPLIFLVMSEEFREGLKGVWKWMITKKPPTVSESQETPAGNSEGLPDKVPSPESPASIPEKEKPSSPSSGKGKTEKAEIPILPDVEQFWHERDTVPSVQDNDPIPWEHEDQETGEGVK
# FBW7 act – human FBW7 E3 ligase activation, primary screen. 650,000 compounds, 0.13% hits. Q969H0. normalized activity (activation), % at 26.1 µM. AID 1259310. AlphaScreen FBW7–phospho-cyclin E peptide binding, activator screen; in the data active = normalized activity above about 1.9%;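 note: purified mutant Fbw7 with reduced substrate affinity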
# TEAD-YAP block – TEAD-YAP interaction inhibition; HEK-TIYL cells, TEAD-Gal4/YAP UAS-luciferase luminescence; inhibition, % at 9.12 µM; 640,000 compounds, 1.4% hits; AID 1259422; in the data active = inhibition above about 32%;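 note: 0% = median of test compound wells and 100% = reference inhibitor wells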
# MITF primary – inhibitors of human MITF. AID 1259374. AlphaScreen MITF homodimerization, bead proximity signal. inhibition, % at 2.6 µM. 650,000 compounds, 0.91% hits. O75030; in the data active = inhibition above about 50%;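 note: 0% = vehicle wells with protein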
# * hit, by the source's call. This is a sample that favours compounds with a hit; in the whole collection about 3.4% have one here.
SMILES,GPR151 activ,FBW7 act,TEAD-YAP block,MITF primary
Cc1cccn2c(=O)c3c(nc12)CCN(C(=O)Nc1cccc(F)c1)C3,0.2,0.4,-2.2,6.9
C[C@H](N=C1NS(=O)(=O)c2ccccc21)C(=O)OCC(=O)Nc1ccc(C(N)=O)cc1,0.6,0.1,-4.2,0.0
C1=C(c2ccc3c(c2)c2c4n3CCN(Cc3ccccc3)C4CCC2)CCC1 (centres undefined),1.0,0.1,-0.9,18.2
Brc1ccc(-c2nc(-c3ccccn3)no2)cc1,-10.5,-0.1,90.3*,4.2
CC(=O)Nc1ccc(CN2CCN(c3ccccc3C)CC2)cc1,0.3,0.4,6.2,48.9
CS(=O)(=O)c1cc(-c2ccnc(Nc3ccc(-n4cnc(-c5ccccn5)n4)cc3)n2)cc(N2CCOCC2)c1,-1.6,0.4,89.0*,-15.8
NC1=NC(=O)/C(=C\c2ccc(-c3cccc(Cl)c3)o2)S1,1.4,0.1,-3.9,15.3
Cc1ccc2c(CNC3CCCC3)c(C(=O)O)[nH]c2c1,-2.2,0.2,6.8,14.4
N#CC(C#N)=C(N)/C(C#N)=C/c1ccc(-c2cc(C(=O)O)cc(C(=O)O)c2)o1,-0.9,-0.6,1.8,62.6*
O=C(CCN1C(=O)c2ccc([N+](=O)[O-])cc2C1=O)Nc1c[nH]c(=O)[nH]c1=O,1.1,0.1,-1.6,5.2
Oc1c(C(Nc2cccc(C(F)(F)F)c2)c2ccccn2)ccc2cccnc12 (centres undefined),3.4,-1.1,27.4,51.0*
CCOc1ccc(C(C)C)cc1S(=O)(=O)N1CCN(c2ccc3nnc(C)n3n2)CC1,-0.1,-0.4,-3.0,-9.6
Cc1cc2c(N3CCN(Cc4ccc5c(c4)OCO5)CC3)ncnc2s1,1.1,0.0,45.5*,17.3
N#CCN(CC#N)C(=O)CSc1ccccc1,-0.5,-0.1,8.4,5.9
Cc1ccc(CN2CC(C(=O)Nc3ncc(C)s3)CC2=O)cc1 (centres undefined),-0.7,-0.1,44.5*,-6.8
CC(NCCN(C)C)C(=O)NCc1ccco1 (centres undefined),0.8,0.3,-1.9,-1.4
Nc1nonc1C(=O)NCCNCc1ccccc1Cl,-0.6,0.1,-7.4,6.1
C=CCn1c(SCc2ccccc2)nc2sc3c(c2c1=O)CCCC3,-0.7,-0.1,4.4,1.6
COc1ccc(-c2ncc(C(=O)NCc3cccnc3)s2)cc1,-0.1,0.1,-13.8,13.7
COC1=CC(=O)C=C(OC)C1=O,0.6,-0.1,55.4*,4.6
COc1cc2oc(=O)c(CC(=O)NCc3ccccc3)c(C)c2cc1OC,-1.2,0.3,48.9*,20.3
COc1ccc(C2C(C#N)=C(N)Oc3n[nH]c(C)c32)cc1COc1ccccc1Cl (centres undefined),0.2,-0.1,-16.1,3.8
O=C(O)CCC(=O)Nc1ccc(Cl)c(C(=O)O)c1,-1.0,0.0,8.6,5.8
CCCS(=O)(=O)N1CCN=C1SCc1ccccc1,0.8,0.0,-4.4,-0.1
COc1cc(C2CC(=O)Nc3cc4c(cc32)OCO4)c(Br)c(OC)c1OC (centres undefined),-0.8,-0.1,51.1*,-3.1
SMILES,GPR151 activ,FBW7 act,TEAD-YAP block,MITF primary
COC(=O)c1c(C)oc2ccc(NS(=O)(=O)c3ccc(C)cc3)cc12,0.8,0.0,56.2*,-0.6
COc1ccc(Cc2noc(-c3ccc(OC)c(OC)c3)n2)cc1OC,-0.8,0.0,1.6,4.1
CC1=C/C(=C\c2c(O)[nH]c(=O)[nH]c2=O)C(C)=N1,0.4,-1.1,8.1,2.4
CCC1=Nc2cc(C(=O)NCCCN3CCOCC3)ccc2Sc2ccccc21,0.3,0.0,1.9,3.2
COc1ccc(C(=O)Nn2c(SCc3cccc([N+](=O)[O-])c3)nc3ccccc3c2=O)cc1,0.3,-0.1,71.6*,1.1
CC1(Cc2ccc(F)cc2)C(=O)Nc2ccc(-c3cccnc3)cc21 (centres undefined),-0.1,0.2,38.2*,5.7
c1ccc(Nc2nc(NC3CC3)c3ncn(-c4ccsc4)c3n2)cc1,-1.2,0.1,49.3*,1.1
O=C(N/N=C/c1c(O)ccc2ccccc12)c1ccc[n+](CCO)c1,0.6,-0.9,-5.3,89.5*
Cc1cccc(Oc2nc3c(C)cccn3c(=O)c2/C=C(\C#N)C(=O)N2CCOCC2)c1,-0.1,0.1,35.6*,16.5
O=C(N/N=C/c1ccccc1O)c1ccccc1[N+](=O)[O-],0.9,-0.6,4.3,13.8
CCN(CC)S(=O)(=O)c1ccc(-c2csc(=Nc3ccc(F)cc3)n2CCc2ccc(OC)cc2)cc1,-0.1,0.1,-2.5,15.6
CCN(CC)S(=O)(=O)c1ccc(OC)c(NS(=O)(=O)c2ccccc2[N+](=O)[O-])c1,1.5,-0.1,-11.2,-16.5
COc1cc(Nc2nc(SCC(=O)c3ccc(Br)cc3)nc3ccccc23)cc(OC)c1,-0.5,0.0,0.0,-4.7
CCCCNc1ncnc2ccc(Br)cc12,3.3,0.1,44.9*,-6.0
Cc1ccc(C)c(NC(=O)CN(C)S(=O)(=O)c2cnc[nH]2)c1,0.0,0.1,0.6,4.0
Cc1cccc(-n2ncc3c(N4CCOCC4)ncnc32)c1,-6.7,0.0,93.3*,-1.3
Cc1cc(NC(=S)N(Cc2ccccc2)Cc2cccs2)ccc1Cl,0.2,0.1,44.3*,8.5
COc1ccc(-c2nc(Nc3ccccc3OC)sc2CC(=O)O)cc1,1.6,-0.1,51.3*,7.7
O=C(NC(=S)c1cccc2ccccc12)N1CCCCC1,-1.1,-0.1,-1.4,10.9
O=c1cc(CN2CCN(c3ccccc3O)CC2)c2cc(O)c(O)cc2o1,-0.4,0.2,-4.5,89.7*
CC(=O)OC1c2cc(C)ccc2NC(c2ccc(Cl)cc2)C1(C)C (centres undefined),1.4,0.3,14.3,8.4
O=C(OCc1ccccc1)N1CCCN(CCc2ccncc2)CC1,-0.1,1.9*,-11.0,5.0
CC[C@H](C)[C@@H]1NC(=O)[C@H]2CN(C(=O)c3cc(Cl)cc(Cl)c3)CCN2C1=O,0.3,0.0,4.6,-19.3
Cc1cc(C)cc(Oc2nc3ccccn3c(=O)c2/C=C(\C#N)C(=O)N2CCOCC2)c1,0.7,-0.1,37.4*,13.1
CCN(CC)c1ccc(/C=N/NC(=O)c2ccc(F)cc2)c(O)c1,-0.7,0.0,72.6*,-5.3
SMILES,GPR151 activ,FBW7 act,TEAD-YAP block,MITF primary
COc1ccc(C(=O)Nn2c(SCc3cccc(Br)c3)nc3ccccc3c2=O)cc1,0.4,-0.1,51.8*,-0.5
COc1ccc(-c2c(Nc3ccc(F)c(Cl)c3)c(=O)c2=O)cc1,-1.9,0.6,-9.4,72.4*
Cc1cc2c(N3CCN(c4ccccn4)CC3)ncnc2s1,1.3,0.1,41.0*,19.1
COC(=O)c1ccc2c(c1)N=C(C)c1cc(C)ccc1S2,-1.5,-0.1,-8.0,6.2
Cc1cc2c(cc1C)NC(c1cc3c(cc1[N+](=O)[O-])OCO3)C1=C(CC(C)(C)CC1=O)N2 (centres undefined),-1.3,-0.1,71.9*,3.7
CCOC(=O)C(=Cc1ccc(O)cc1)C(=O)OCC,-0.3,0.1,9.7,11.6
O=C(Cn1nc(C(=O)O)c2ccccc2c1=O)Nc1ccc(I)cc1,0.2,0.0,8.6,0.6
CCOC(=O)c1c(C)oc2ccc(NS(=O)(=O)c3ccc(C)cc3)cc12,0.4,-0.1,34.0*,0.3
